From PubChem BioAssay (Tox21)
Where “and” joins values, the source holds several entries; their conditions need not be identical. Identical values can stand only once. Results filed as inconclusive are left out. Calls of active or inactive are those of the source. Calls come from the whole dose curve; as a rule, active = well fitted cell-killing curve with a large enough effect in the repeat runs; inconclusive = weak or mixed curves, or effect the other way; inactive = no such curve, though single readings can be large or run the other way.

Assay: Caspase-3/7 induction in CHO-K1 cells by small molecules, qHTS cell viability counter screen (AID 1346979); note: nearly all actives have a fitted effect of over 35% in size
Conditions: CellTiter-Fluor fluorescence, 17 h; series mostly up to 92.4 µM
Procedure, shortened: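 CellTiter-Fluor viability check, qHTS format: wild-type CHO-K1, 16hr compound treatment, 1hr reagent incubation, fluorescence read.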
Potency is the fitted concentration of half-maximal effect.

SMILES	Potency
CCCCOP(=O)(CCCC)OCCCC	inactive
CC(C)(C)C(O)/C(=C\c1ccc(Cl)cc1Cl)n1cncn1 (centres undefined)	37.1 µM (active)
Oc1ccc(C2(c3ccc(O)cc3)c3ccccc3-c3ccccc32)cc1	68.6 µM (active)
CC1(C)CN=C(NN=C(/C=C/c2ccc(C(F)(F)F)cc2)/C=C/c2ccc(C(F)(F)F)cc2)NC1	8.63 µM (active)
CN(C)C1CSSSC1	inactive
ClC1=C(Cl)C2(Cl)C3C(Cl)C(Cl)CC3C1(Cl)C2(Cl)Cl (centres undefined)	60.9 µM (active)
C=CCC1=C(C)C(OC(=O)C2C(C=C(C)C)C2(C)C)CC1=O (centres undefined)	55.3 µM (active)
CC(C)(C)C(O)C(Oc1ccc(-c2ccccc2)cc1)n1cncn1 (centres undefined)	61.1 µM (active)
O=C(Nc1ccc2[nH]ccc2c1)c1cc2cc(F)ccc2n1Cc1cccc(F)c1	30.6 µM (active)
N#CSCSC#N	9.91 µM (active) and 9.59 µM (active)
CC(C)(c1ccc(O)c(-c2ccccc2)c1)c1ccc(O)c(-c2ccccc2)c1	43.3 µM (active)
Clc1ccc(CO/N=C(\Cn2ccnc2)c2ccc(Cl)cc2Cl)c(Cl)c1	16.8 µM (active)
N#Cc1ccc(O)cc1	inactive
c1cc[c]([Sb]([c]2ccccc2)[c]2ccccc2)cc1	68.6 µM (active)
O=C(O)C1C2CCC(O2)C1C(=O)O (centres undefined)	55.1 µM (active) and 44.5 µM (active)
ClC1=C(Cl)[C@]2(Cl)[C@@H]3[C@@H]4C[C@@H]([C@H]5O[C@@H]45)[C@@H]3[C@@]1(Cl)C2(Cl)Cl	61.1 µM (active)
CCCCN(CCCC)C(=S)[S-].CCCCN(CCCC)C(=S)[S-].[Zn+2]	21.7 µM (active)
CC(=O)c1cc(C(C)(C)C)cc2c1CCC2(C)C	inactive
O=c1c(C2CC(c3ccc(-c4ccc(Br)cc4)cc3)Cc3ccccc32)c(O)sc2ccccc12 (centres undefined)	18.8 µM (active)
CC(C)Oc1cccc(NC(=O)c2ccccc2C(F)(F)F)c1	45.8 µM (active)
CC(C)(C)OO	inactive
CCCOCC(=Nc1ccc(Cl)cc1C(F)(F)F)n1ccnc1	48.5 µM (active)
Clc1ccc(-c2ccc(Cl)c(Cl)c2Cl)c(Cl)c1Cl	inactive
Clc1ccc(-c2ccccc2)cc1	inactive
CCN	inactive
CCCCCCCCCC[N+](C)(C)CCCCCCCCCC	19.3 µM (active)
O=C1c2ccccc2C(=O)C1C(=O)C(c1ccccc1)c1ccc(Cl)cc1 (centres undefined)	15.4 µM (active)
CCS(=O)(=O)c1cccnc1S(=O)(=O)NC(=O)Nc1nc(OC)cc(OC)n1	inactive
[CH3][Hg][Cl]	7.67 µM (active)
